Data taken from the supplement of paper PMC9948646.
A number with no mark means an inactive call.

System: gramicidin D channels in DC22:1PC lipid vesicles (bilayer-modifying potency)
Assay: initial Tl+ fluorescence quench rate relative to no-drug control (NormRate, gramicidin monomer-dimer shift) (ratio (fold of control)); higher = stronger bilayer-modifying effect (equilibrium shifted toward conducting dimers), active = 1.5 or more
Conditions: 10 µM; lipid concentration 50 µM; temperature: 25 °C
Experimental: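 Stopped-flow fluorescence quench assay: ANTS-loaded DC22:1PC large unilamellar vesicles doped with gramicidin D (1:2000), 50 µM lipid, equilibrated 10 min with 10 µM drug (0.1% DMSO), mixed with Tl+ quench buffer at 25°C. Initial quench rate (Tl+ influx) was fitted with a modified stretched exponential and normalised to the no-drug control rate (NormRate); duplicates from two independent LUV preparations (triplicates for 7 drugs).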

With `CN1CCN(S(=O)(=O)c2ccc(-c3ccc4c(Nc5ncc(Cl)cn5)ccnc4c3)cc2)CC1` the “initial Tl+ fluorescence quench rate” value was 2.76 (active).
With `COc1ccc(-c2cnc3ccc(N4CCCC4)nn23)cc1OC` the “initial Tl+ fluorescence quench rate” value was 2.31 (active).
`CCOc1ccccc1N[C@H](C)C(=O)Nc1cc(C(F)(F)F)ccc1N1CCOCC1` was tested, and the “initial Tl+ fluorescence quench rate” value was 1.72 (active).
With `COc1ccc(C2=NN(C3CCCCCC3)C(=O)C2(C)C)cc1OCCCCOc1ccc(-c2nn[nH]n2)cc1` the “initial Tl+ fluorescence quench rate” value was 9.05 (active).
With `O=C(NC1CC1)c1ccc(N2CCOc3ccc(Cl)cc32)s1` the “initial Tl+ fluorescence quench rate” value was 3.52 (active).
In the case of `CC(C)=CCC/C(C)=C\CNCCN[C@H]1[C@@H]2C[C@H]3C[C@@H](C2)C[C@@H]1C3`, the “initial Tl+ fluorescence quench rate” value is reported as 1.66 (active).
With `O=C(Nc1cccc(Cl)c1)c1cnc(N2CCN(c3ccncc3)CC2)c(Cl)c1` the “initial Tl+ fluorescence quench rate” value was 3.74 (active).
In the case of `O=C(Nc1ccc(C(F)(F)F)c(C(F)(F)F)c1)c1cc(Cl)ccc1O`, the “initial Tl+ fluorescence quench rate” value is reported as 2.9 (active).

First: COc1ccccc1[C@H](C)NCC(=O)Nc1cc(C(F)(F)F)ccc1Cl
Second: COc1ccc(O[C@H](C)C(=O)Nc2ccc(Cl)cc2C)cc1
The “initial Tl+ fluorescence quench rate” value of the first is higher: 1.17 for the first, 1.05 for the second.

Compared with `CCOC(=O)c1noc(N)c1-c1ccccc1`, `Cc1cc(C(=O)Nc2ccc(-c3ccccc3)cc2)no1` is higher in “initial Tl+ fluorescence quench rate” value: 1.03 for the first, 1.11 for the second.

Compared with `O=C(Nc1ccnc(-c2cccnc2)n1)c1cc(C(F)(F)F)cc(C(F)(F)F)c1`, `CC(C)(C)c1cc(C(=O)Nc2cccnc2)cc(C(=O)Nc2cccnc2)c1` is higher in “initial Tl+ fluorescence quench rate” value: 1.2 for the first, 1.39 for the second.

Going from `CNC(=O)c1cc(S(=O)(=O)N2CCN(c3ccccn3)CC2)cs1` to `COc1cncc(-c2cncc(N3CCN(c4ccncc4)CC3)n2)c1`, the “initial Tl+ fluorescence quench rate” value rises from 1.07 to 1.11.

Compared with `NC(=O)c1cc(Br)ccc1OCCOc1ccccc1`, `COc1cccc(OCC(=O)c2ccc(Br)cc2)c1` is lower in “initial Tl+ fluorescence quench rate” value: 1.21 for the first, 1.06 for the second.

Going from `CS(=O)(=O)c1ccccc1C(=O)N(Cc1ccccc1)c1ccccc1` to `O=C(c1ccc(F)cc1)N(CCNc1ccccc1)c1ccccc1`, the “initial Tl+ fluorescence quench rate” value rises from 1.09 to 1.36.

Compared with `COc1ccc(S(=O)(=O)Nc2ccc(CN3CCN(C(=O)c4cccc(C#N)c4)CC3)cc2)cc1`, `COc1ccc2nccc(NC(=O)C3CCN(CCc4ccc(Cl)cc4)CC3)c2n1` is lower in “initial Tl+ fluorescence quench rate” value: 1.41 for the first, 1.09 for the second.

`NCC[C@H](O)C(=O)N[C@@H]1C[C@H](N)[C@@H](O[C@H]2O[C@H](CN)[C@@H](O)[C@H](O)[C@H]2O)[C@H](O)[C@@H]1O[C@H]1O[C@H](CO)[C@@H](O)[C@H](N)[C@H]1O` and `COc1cc(N[C@H](C)CCCN)c2ncccc2c1` are the same in “initial Tl+ fluorescence quench rate” value: 1.02 for the first, 1.02 for the second.

First: Clc1ccc(CN2CCN(C3=NCCN3)CC2)cc1Cl
Second: CCN(CC)CCCN1CCN(C(=O)c2cccc(-c3noc(C(F)(F)F)n3)c2)CC1
The “initial Tl+ fluorescence quench rate” value of the first is lower: 1.2 for the first, 1.25 for the second.

Going from `OCCc1ccc(Nc2nccc(-c3nnc4ccccn34)n2)cc1` to `Clc1ccc(-n2cc(COc3ccnc4ccccc34)nn2)cc1`, the “initial Tl+ fluorescence quench rate” value rises from 1.01 to 1.13.

Compared with `CCOC(=O)c1c(NC(=O)c2c(F)c(F)c(F)c(F)c2F)sc(C(N)=O)c1C`, `CCNC(=O)[C@H](C)Nc1nc(-c2cccnc2)nc2sc(C)c(C)c12` is lower in “initial Tl+ fluorescence quench rate” value: 1.41 for the first, 1.08 for the second.

Going from `CC(=O)Nc1ccc(NC(=O)c2cc(-c3cc(Cl)ccc3O)[nH]n2)cc1` to `Cc1cccc(Cn2ccc(NC(=O)c3ccc4c(c3)OCO4)n2)c1`, the “initial Tl+ fluorescence quench rate” value rises from 1.06 to 1.35.

Going from `Cc1ccc(NC(=O)c2cc(S(=O)(=O)NC(C)(C)C)ccc2C)nc1` to `Cc1nn2c(O)c3c(nc2c1-c1ccc(F)cc1)CCCC3`, the “initial Tl+ fluorescence quench rate” value falls from 1.21 to 1.07.

First: N#Cc1nc(-c2ccccc2F)oc1NCCc1ccccc1
Second: CN1CCCN([C@H](c2ccccc2)c2ccc(Cl)cc2)CC1
The “initial Tl+ fluorescence quench rate” value of the first is lower: 1.04 for the first, 1.43 for the second.

First: Nc1ncnc2c1c(-c1cnc3ccccc3c1)nn2CC1CCNCC1
Second: c1cc(C2=NCCN2)cc(-c2cc(-c3ccc(C4=NCCN4)cc3)no2)c1
The “initial Tl+ fluorescence quench rate” value of the first is lower: 1.07 for the first, 1.17 for the second.

Compared with `CCN(CC)C(=O)N1CCN(C)CC1`, `COc1cccc2c(C)nc(N=C(N)N)nc12` is lower in “initial Tl+ fluorescence quench rate” value: 1.1 for the first, 1.08 for the second.
